# Like-named read-outs stand apart in the source and are kept apart here.
# Key:
# SgK110 = settings: concentration: 1 μM, replicates: in singlicate; n = 1
# TAK1 = tested on: T1, TAK1; settings: concentration: 1 μM, replicates: in singlicate; n = 1
# T1 construct: gene MAP3K7
# TAOK1 = settings: concentration: 1 μM, replicates: in singlicate; n = 1
# TAOK2 = settings: concentration: 1 μM, replicates: in singlicate; n = 1
# TAOK3 = settings: concentration: 1 μM, replicates: in singlicate; n = 1
# TBK1 = settings: concentration: 1 μM, replicates: in singlicate; n = 1
# TEC = settings: concentration: 1 μM, replicates: in singlicate; n = 1
# TESK1 = settings: concentration: 1 μM, replicates: in singlicate; n = 1
# TGFBR1 = settings: n = 1
# TGFBR2 = settings: concentration: 1 μM, replicates: in singlicate; n = 1
# TIE1 = settings: concentration: 1 μM, replicates: in singlicate; n = 1
# TIE2 = tested on: T2, TIE2; settings: concentration: 1 μM, replicates: in singlicate; n = 1
# T2 construct: gene TEK
# TLK1 = settings: concentration: 1 μM, replicates: in singlicate; n = 1
# TLK2 = settings: concentration: 1 μM, replicates: in singlicate; n = 1
# TNIK = settings: concentration: 1 μM, replicates: in singlicate; n = 1
# TNK1 = settings: concentration: 1 μM, replicates: in singlicate; n = 1
# TNK2 = settings: concentration: 1 μM, replicates: in singlicate; n = 1
# TNNI3K = settings: concentration: 1 μM, replicates: in singlicate; n = 1
# TRKA = tested on: T3, TRKA; settings: concentration: 1 μM, replicates: in singlicate; n = 1
# T3 construct: gene NTRK1
# TRKB = settings: concentration: 1 μM, replicates: in singlicate; n = 1
# [1] = concentration: 1 μM, replicates: in singlicate
# 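Further: KINOMEscan kinase panel screen.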
compound,measurement,setting,value
Nc1nc(-c2cccnc2)c(-c2ccnc3ccccc23)s1 [GW684083],%Inh,SgK110,48%
same,%Inh,TAK1,1%
same,%Inh,TAOK1,0%
same,%Inh,TAOK2,0%
same,%Inh,TAOK3,0%
same,%Inh,TBK1,2%
same,%Inh,TEC,0%
same,%Inh,TESK1,0%
same,%Inh,TGFBR1; [1],5%
same,%Inh,TGFBR2,14%
same,%Inh,TIE1,6%
same,%Inh,TIE2,0%
same,%Inh,TLK1,0%
same,%Inh,TLK2,0%
same,%Inh,TNIK,81%
same,%Inh,TNK1,0%
same,%Inh,TNK2,18%
same,%Inh,TNNI3K,0%
same,%Inh,TRKA,59%
same,%Inh,TRKB,39%
CN1CCC(n2cnc(-c3ccc(F)cc3)c2-c2ccnc(NC3CCNCC3)n2)CC1 [SB-229482],%Inh,SgK110,0%
same,%Inh,TAK1,34%
same,%Inh,TAOK1,0%
same,%Inh,TAOK2,0%
same,%Inh,TAOK3,0%
same,%Inh,TBK1,0%
same,%Inh,TEC,0%
same,%Inh,TESK1,7%
same,%Inh,TGFBR1; [1],28%
same,%Inh,TGFBR2,16%
same,%Inh,TIE1,0%
same,%Inh,TIE2,0%
same,%Inh,TLK1,11%
same,%Inh,TLK2,0%
same,%Inh,TNIK,1%
same,%Inh,TNK1,16%
same,%Inh,TNK2,0%
same,%Inh,TNNI3K,0%
same,%Inh,TRKA,17%
same,%Inh,TRKB,26%
FC(F)(F)c1ccc(-c2cc(-c3c[nH]nc3-c3ccccn3)ccn2)cc1 [GW599550],%Inh,SgK110,0%
same,%Inh,TAK1,28%
same,%Inh,TAOK1,0%
same,%Inh,TAOK2,0%
same,%Inh,TAOK3,0%
same,%Inh,TBK1,18%
same,%Inh,TEC,0%
same,%Inh,TESK1,17%
same,%Inh,TGFBR1; 1 µM,88%
same,%Inh,TGFBR2,77%
same,%Inh,TIE1,4%
same,%Inh,TIE2,0%
same,%Inh,TLK1,11%
same,%Inh,TLK2,11%
same,%Inh,TNIK,78%
same,%Inh,TNK1,0%
same,%Inh,TNK2,16%
same,%Inh,TNNI3K,0%
same,%Inh,TRKA,0%
same,%Inh,TRKB,0%
Cc1ccc(NC(=O)c2cccc(C#N)c2)cc1-c1ccc(C(=O)Nc2ccncc2)cc1 [GSK1398463],%Inh,SgK110,3%
same,%Inh,TAK1,0%
same,%Inh,TAOK1,0%
same,%Inh,TAOK2,23%
same,%Inh,TAOK3,3%
same,%Inh,TBK1,20%
same,%Inh,TEC,11%
same,%Inh,TESK1,0%
same,%Inh,TGFBR1; [1],0%
same,%Inh,TGFBR2,0%
same,%Inh,TIE1,11%
same,%Inh,TIE2,21%
same,%Inh,TLK1,0%
same,%Inh,TLK2,0%
same,%Inh,TNIK,13%
same,%Inh,TNK1,16%
same,%Inh,TNK2,21%
same,%Inh,TNNI3K,29%
same,%Inh,TRKA,0%
same,%Inh,TRKB,0%
Nc1nc(-c2ccc3c(N)n[nH]c3c2)cc(N2CCC[C@@H](C(=O)Nc3ccccc3)C2)n1.O=C(O)C(F)(F)F.O=C(O)C(F)(F)F [GSK2288359],%Inh,SgK110,0%
same,%Inh,TAK1,5%
same,%Inh,TAOK1,0%
same,%Inh,TAOK2,0%
same,%Inh,TAOK3,0%
same,%Inh,TBK1,31%
same,%Inh,TEC,0%
same,%Inh,TESK1,18%
same,%Inh,TGFBR1; [1],22%
same,%Inh,TGFBR2,0%
same,%Inh,TIE1,0%
same,%Inh,TIE2,0%
same,%Inh,TLK1,15%
same,%Inh,TLK2,10%
same,%Inh,TNIK,0%
same,%Inh,TNK1,0%
same,%Inh,TNK2,1%
same,%Inh,TNNI3K,5%
same,%Inh,TRKA,0%
same,%Inh,TRKB,0%
O=C(NCCCN1CCCC1=O)c1cnc(NCc2cc(Cl)ccc2Cl)nc1NC1CCNCC1,%Inh,SgK110,5%
same,%Inh,TAK1,27%
same,%Inh,TAOK1,0%
same,%Inh,TAOK2,0%
same,%Inh,TAOK3,0%
same,%Inh,TBK1,12%
same,%Inh,TEC,0%
same,%Inh,TESK1,2%
same,%Inh,TGFBR1; [1],0%
same,%Inh,TGFBR2,6%
same,%Inh,TIE1,1%
same,%Inh,TIE2,2%
same,%Inh,TLK1,12%
same,%Inh,TLK2,0%
same,%Inh,TNIK,0%
same,%Inh,TNK1,34%
same,%Inh,TNK2,0%
same,%Inh,TNNI3K,0%
same,%Inh,TRKA,69%
same,%Inh,TRKB,32%
Cc1ccc(C)c(NC(=O)NCCNc2ccnc(Nc3ccc(F)cc3)n2)c1 [GSK1379878],%Inh,SgK110,0%
same,%Inh,TAK1,0%
same,%Inh,TAOK1,0%
same,%Inh,TAOK2,0%
same,%Inh,TAOK3,0%
same,%Inh,TBK1,7%
same,%Inh,TEC,0%
same,%Inh,TESK1,32%
same,%Inh,TGFBR1; [1],0%
same,%Inh,TGFBR2,0%
same,%Inh,TIE1,0%
same,%Inh,TIE2,0%
same,%Inh,TLK1,1%
same,%Inh,TLK2,0%
same,%Inh,TNIK,0%
same,%Inh,TNK1,0%
same,%Inh,TNK2,9%
same,%Inh,TNNI3K,0%
same,%Inh,TRKA,10%
same,%Inh,TRKB,0%
COc1ccc(Nc2nccc(N3CCC(NC(=O)Nc4ccc5c(c4)OCO5)C3)n2)cc1 (centres unmarked) [GSK1379745],%Inh,SgK110,2%
same,%Inh,TAK1,0%
same,%Inh,TAOK1,0%
same,%Inh,TAOK2,0%
same,%Inh,TAOK3,0%
same,%Inh,TBK1,18%
same,%Inh,TEC,9%
same,%Inh,TESK1,12%
same,%Inh,TGFBR1; [1],8%
same,%Inh,TGFBR2,0%
same,%Inh,TIE1,19%
same,%Inh,TIE2,0%
same,%Inh,TLK1,18%
same,%Inh,TLK2,0%
same,%Inh,TNIK,1%
same,%Inh,TNK1,0%
same,%Inh,TNK2,14%
same,%Inh,TNNI3K,11%
same,%Inh,TRKA,64%
same,%Inh,TRKB,41%
Clc1ccc(-c2cc(-c3c[nH]nc3-c3ccccn3)ccn2)cc1 [GW681251],%Inh,SgK110,0%
same,%Inh,TAK1,0%
same,%Inh,TAOK1,0%
same,%Inh,TAOK2,0%
same,%Inh,TAOK3,0%
same,%Inh,TBK1,0%
same,%Inh,TEC,0%
same,%Inh,TESK1,12%
same,%Inh,TGFBR1; 1 µM,79%
same,%Inh,TGFBR2,85%
same,%Inh,TIE1,33%
same,%Inh,TIE2,0%
same,%Inh,TLK1,0%
same,%Inh,TLK2,0%
same,%Inh,TNIK,80%
same,%Inh,TNK1,0%
same,%Inh,TNK2,0%
same,%Inh,TNNI3K,17%
same,%Inh,TRKA,0%
same,%Inh,TRKB,0%
CSc1ccc(NC2=C(c3ccccc3Cl)C(=O)NC2=O)cc1 [SB-342411],%Inh,SgK110,0%
same,%Inh,TAK1,7%
same,%Inh,TAOK1,0%
same,%Inh,TAOK2,1%
same,%Inh,TAOK3,0%
same,%Inh,TBK1,27%
same,%Inh,TEC,10%
same,%Inh,TESK1,6%
same,%Inh,TGFBR1; [1],0%
same,%Inh,TGFBR2,0%
same,%Inh,TIE1,40%
same,%Inh,TIE2,0%
same,%Inh,TLK1,35%
same,%Inh,TLK2,6%
same,%Inh,TNIK,0%
same,%Inh,TNK1,0%
same,%Inh,TNK2,0%
same,%Inh,TNNI3K,29%
same,%Inh,TRKA,20%
same,%Inh,TRKB,0%

# — paper PMC5540273 (PLoS ONE, 2017)
